We go through 22 compounds from PubChem BioAssay (Tox21).

A short description of test [1]: A CellTox Green Cytotoxicity Assay to monitor cytotoxicity in HEK293 cells - 40 hour (AID 1224871). Also: nearly all actives have a fitted effect of over 45% in size. Also: potency is read from the fitted curve at half-maximal effect. In a few lines:
(§1)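 Dead-cell fluorescence measured kinetically: asymmetric cyanine dye, HEK293, 600 cells/well, 5 h settle, 23 nL cpd/DMSO, 37 C, reads 0–40 h every 8 h.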

Test [2] is described as follows: qHTS RealTime-Glo MT Cell Viability Assay in HEK293 cells - 16 hour (AID 1224872). Also: nearly all actives have a fitted effect of over 50% in size. Also: potency is read from the fitted curve at half-maximal effect. Put shortly:
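Luminescence generated by NanoLuc from substrate produced by living HEK293 cells served as the viability signal. Each value reflects the reading at its stated time point during continuous 40 h compound exposure at 37 C.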

Test [3] in a line: qHTS RealTime-Glo MT Cell Viability Assay in HEK293 cells - 40 hour (AID 1224874). Also: nearly all actives have a fitted effect of over 50% in size. Also: potency is read from the fitted curve at half-maximal effect. The note with it: RealTime-Glo luminescence; max response: stronger effect = lower value. In a few lines: (§2)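 600 HEK293 cells per well, dispensed already mixed with RealTime-Glo MT reagents. Compound dosing came 5 h later. The same wells were read for luminescence at 0, 8, 16, 24, 32 and 40 h of exposure at 37 C.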
In general terms: In qHTS, concentration-response curves come from the screen itself.

A short description of test [4]: A CellTox Green Cytotoxicity Assay to monitor cytotoxicity in HEK293 cells - 24 hour (AID 1224875). Also: series mostly up to about 77 µM; nearly all actives have a fitted effect of over 45% in size. In a few lines: as §1
The nature of test [5]: A CellTox Green Cytotoxicity Assay to monitor cytotoxicity in HepG2 cells - 16 hour (AID 1224876). Also: nearly all actives have a fitted effect of over 45% in size. Also: potency is read from the fitted curve at half-maximal effect. In a few lines: (§3)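 First, HepG2 cells (600/well) mixed with reagent were plated; second, after 5 h at 37 C they received compounds via pintool; third, fluorescence was measured at 0 h through 40 h at 8 h intervals.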
Test [6] in a line: qHTS RealTime-Glo MT Cell Viability Assay in HepG2 cells - 32 hour (AID 1224877). Also: nearly all actives have a fitted effect of over 55% in size. Put shortly: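 Tox21 10K library screened in qHTS format on HepG2 cells carrying RealTime-Glo reagents. Compounds were added after a 5 h preincubation, and the luminescent signal from continuous culture was measured repeatedly during 40 h treatment.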
Test [7] is described as follows: A CellTox Green Cytotoxicity Assay to monitor cytotoxicity in HepG2 cells - 24 hour (AID 1224878). Also: nearly all actives have a fitted effect of over 45% in size. Also: potency is read from the fitted curve at half-maximal effect. In a few lines:
as §3

Test [8] can be described thus: A CellTox Green Cytotoxicity Assay to monitor cytotoxicity in HepG2 cells - 40 hour (AID 1224879). Also: nearly all actives have a fitted effect of over 40% in size. Also: potency is read from the fitted curve at half-maximal effect. In a few lines: as §3
The nature of test [9]: qHTS RealTime-Glo MT Cell Viability Assay in HEK293 cells - 0 hour (AID 1224880). Also: nearly all actives have a fitted effect of over 45% in size. Also: potency is read from the fitted curve at half-maximal effect. In a few lines: as §2
A short description of test [10]: qHTS RealTime-Glo MT Cell Viability Assay in HepG2 cells - 8 hour (AID 1224873). Also: nearly all actives have a fitted effect of over 55% in size. Also: potency is read from the fitted curve at half-maximal effect. In a few lines: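 HepG2 cells mixed with RealTime-Glo MT reagents (NanoLuc plus cell-permeant prosubstrate) were seeded at 600 cells/well, incubated 5 h at 37 C/5% CO2, then pinned with compounds in DMSO; nonlytic luminescence tracked viability during 40 h treatment.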

Several values for one entry are separate records, joined by “and”; a condition that tells them apart may be missing. Equal values may be shown once. Records with an inconclusive call do not appear. More than one record can exist for a structure, and the calls need not agree. Activity calls are given as the source filed them. Calls follow the shape of the dose curve; as a rule, active = well fitted curve in the direction sought with a large enough effect in the repeat runs; inconclusive = weak or mixed curves; inactive = no such curve, though single readings can be large; an effect the other way counts as inactive or inconclusive.
% is scaled to controls: 0 for no effect and ±100 for the full control effect.

For `O=C(O)CCCC(=O)O`, the Potency entry in [1], in test [2], in [4], in test [5], in [6] and in [7] was “inactive” each time. Moreover, the Potency entry in [8] and in [9] was “inactive” each time. Besides, in [3], the max response is -2.98% (inactive) and 4.62% (inactive).
`c1ccc2ncccc2c1`: the Potency entry in test [1], in [2], in test [10], in [6], in test [7] and in [8] was “inactive” each time. For the same compound, the Potency result in test [9] was “inactive”. For the same compound, in [3], the max response is -2.01% (inactive) and 11.7% (inactive).
For `CCCCCCCCCCCCCO`, the Potency entry in test [1], in test [2], in test [10], in [5], in test [6] and in test [7] was “inactive” throughout. Further, the Potency entry in test [9] is “inactive”. Also, the max response in [3] was 3.82% (inactive) and -0.0255% (inactive).
As for `Nc1ccc(N)c(Cl)c1`, the Potency result is “inactive and 38.9 µM (active)” in [1]; 48.9 µM (active) in test [2]; “inactive and 49 µM (active)” in test [10]; “inactive and 27.5 µM (active)” in [5]; “inactive and 43.6 µM (active)” in [7]; “inactive and 43.6 µM (active)” in test [8]. The max response in [3] is -27.4% (inactive) and -12.8% (inactive). Also, the Potency result in test [6] and in [9] was “inactive” each time.
As to `c1ccc2c(c1)[nH]c1ccccc12`, the Potency result in [1], in test [2], in [5], in test [6], in [7] and in test [9] was “inactive” in each case. Besides, the max response in test [3] is -8.89% (inactive).
Regarding `C[C@]12CC[C@@H]3c4ccc(O)cc4CC[C@H]3[C@@H]1CC[C@@H]2O`, the Potency result in test [1], in [10], in test [4], in test [6], in test [7] and in [9] was “inactive” in each case. For the same compound, the Potency in test [3] was 17.3 µM (active) and 21.9 µM (active); in test [8], 34.6 µM (active).
With `O=C1CCc2ccccc2O1`, the Potency result in test [1], in test [2], in test [5], in test [6], in test [7] and in test [8] was “inactive” each time. The Potency entry in test [9] is “inactive”. Besides, the max response in test [3] was 3.8% (inactive) and -0.872% (inactive).
On to `CCc1cccc2c3c([nH]c12)C(CC)(CC(=O)O)OCC3` (stereo not drawn), for which the Potency entry in test [1], in [2], in [4], in [5], in test [6] and in test [7] was “inactive” each time. In addition, the Potency entry in test [8] and in test [9] was “inactive” each time. In addition, the max response in test [3] is 0.853% (inactive) and 0.265% (inactive).
With `C=C1C[C@H]2[C@@H]3C=C(C)C4=CC(=O)CC[C@]4(C)[C@H]3CC[C@]2(C)[C@@]1(OC(C)=O)C(C)=O`, the Potency result in test [1], in [4], in [5], in [6], in [7] and in test [8] was “inactive” throughout.
Turning to `OCCNCCO`, the Potency entry in test [1], in [2], in test [4], in [5], in test [6] and in [7] was “inactive” in each case. The Potency result in [8] and in test [9] was “inactive” throughout. In addition, in test [3], the max response was 4.46% (inactive) and 5.31% (inactive).
Regarding `CCC(=O)O[C@H]1[C@H](O[C@@H]2[C@@H](C)[C@H](O[C@H]3C[C@@](C)(OC)[C@@H](O)[C@H](C)O3)[C@@H](C)C(=O)O[C@H](CC)[C@@](C)(O)[C@H](O)[C@@H](C)C(=O)[C@H](C)C[C@@]2(C)O)O[C@H](C)C[C@@H]1N(C)C`, in test [1], the Potency was 28.9 µM (active) and inactive. Further, the Potency result in test [2], in test [6], in [7], in test [8] and in test [9] was “inactive” throughout. The max response in [3] is -5.5% (inactive).
Regarding `FC(F)(F)C(Cl)Br` (stereo not drawn), the Potency result in test [1], in [2], in test [4], in [6], in test [7] and in test [8] was “inactive” throughout. For the same compound, the Potency result in test [9] is “inactive”. Further, in [3], the max response is -4.81% (inactive) and 5.64% (inactive).
Turning to `CCO[Si](CCCNC(N)=O)(OCC)OCC`, the Potency result in [1], in test [2], in test [4], in [6], in test [7] and in test [8] was “inactive” throughout. In [9], the Potency entry is “inactive”. Besides, in [3], the max response was -7.6% (inactive) and 2.5% (inactive).
`COc1ccc(-c2coc3cc(O)cc(O)c3c2=O)cc1`: the Potency entry in [1], in [10], in test [4], in [6] and in [9] was “inactive” throughout. Further, the Potency was 49.4 µM (active) in test [3] and 55.4 µM (active) in [8].
For `C1CN(SSN2CCOCC2)CCO1`, in test [1], the Potency is 54.4 µM (active) and inactive. For the same compound, the Potency result in [2], in test [6], in [7], in test [8] and in [9] was “inactive” throughout. In test [3], the max response was -14.4% (inactive).
`Cc1ccc(S(=O)(=O)NCl)cc1`: the Potency result in [1], in [2], in test [5], in test [6], in test [7] and in test [8] was “inactive” in each case. Further, the Potency entry in test [9] is “inactive”. Further, the max response in [3] is 4.42% (inactive) and 3.53% (inactive).
With `CCCCCC=O`, the Potency entry in [1], in test [2], in [6], in test [7], in [8] and in test [9] was “inactive” throughout. In test [3], the max response was -0.468% (inactive) and 7.09% (inactive).
With `CCCCCCOCCOCCO`, the Potency entry in test [1], in test [2], in [4], in test [5], in test [6] and in test [7] was “inactive” in each case. The Potency result in test [8] and in test [9] was “inactive” each time. Moreover, the max response in test [3] was 4% (inactive) and -0.302% (inactive).
Regarding `Oc1ccc(C(c2ccc(O)cc2)C(Cl)(Cl)Cl)cc1`, the Potency result in test [1], in test [4], in test [5], in test [6], in test [7] and in [8] was “inactive” in each case. For the same compound, the Potency result in test [9] was “inactive”. Further, the Potency in test [3] was 34.5 µM (active).
`CC1(C)OC(=O)NC1=O`: the Potency result in test [1], in [2], in [6], in [7], in test [8] and in test [9] was “inactive” each time. In addition, the max response in test [3] is -4.09% (inactive) and 7.44% (inactive).
As to `COC(=O)c1ccc(C)cc1`, the Potency entry in test [1], in test [2], in [4], in test [6], in test [7] and in test [8] was “inactive” in each case. For the same compound, the Potency entry in test [9] was “inactive”. Further, the max response in [3] was 1.02% (inactive) and 6.36% (inactive).
Regarding `CC(=O)O[C@]1(C(C)=O)CC[C@H]2[C@@H]3C=C(C)C4=CC(=O)CC[C@]4(C)[C@H]3CC[C@@]21C`, the Potency entry in test [1], in [10], in [5], in [6], in test [7] and in test [8] was “inactive” in each case. Also, the Potency in test [3] is 19.5 µM (active) and 10.7 µM (active); in test [9], 5.49 µM (active) and 2.68 µM (active).
